Compounds with a hit are over-represented: about 1.2% of the library has one in this group of screens.
LMP1 NFkB inh: EBV LMP1-driven NF-kappaB luciferase reporter inhibitors, primary screen, cell-based, luminescence, single point; LMP1-induced NF-kappaB luciferase reporter cells; AID 504558, 2011; hit rate 0.69% among 350,000; inhibition, % at 12.5 µM; in the data active = inhibition above about 41%; inconclusive = no clear call, values can overlap the other calls;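 also: 0% = neutral control wells and 100% = reference inhibitor control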
Shn3 inh set2: reduction of Shn3 3'UTR firefly luciferase signal, primary screen, Schnurri-3 inhibitor project, cell-based, Clone20 osteoblasts, set 2; Clone20 osteoblast Shn3 3'UTR firefly luciferase, 24 h; AID 588674, 2011; hit rate 0.52% among 360,000; inhibition, % at 12.5 µM;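 active = mean inhibition of at least 75% with every replicate also reaching 75%; inconclusive = mean inhibition at least 75% but some replicate below; inactive = mean inhibition below 75%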;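 also: 0% = median of neutral control wells and 100% = pilot-screen positive control compound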
NR5A2 inv ag: LRH-1 (NR5A2) inverse agonists, primary screen, cell-based, luminescence, HEK293T, StAR-luciferase reporter; LRH-1 transfected, 24 h; hit rate 0.13% among 360,000; inhibition, % at 3.6 µM; Nuclear receptor subfamily 5 group A member 2 (Homo sapiens), O00482; AID 602396, 2012;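 active = inhibition above the mean inhibition of all tested compounds plus 3 SD, cut at about 73% in these data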;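 also: 0% = DMSO wells and 100% = reporter-only cells lacking LRH-1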
NCOA3 inh: SRC3 coactivator transcriptional activity inhibitors, primary screen, cell-based, luminescence; Nuclear receptor coactivator 3 (Homo sapiens), Q9Y6Q9; HEK293 GAL4-SRC3 luciferase reporter; inhibition, % at 3.6 µM; hit rate 0.17% among 360,000;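 active = inhibition above a per-campaign cutoff, the mean of all compounds plus 3 SD, cut at about 60% in these data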;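 also: 0% = DMSO-treated cells and 100% = gossypol-treated cells at 36 µM; higher means less SRC3-driven luciferase light from the GAL4 reporter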
Target sequence (Q9Y6Q9 whole entry, looked up, the tested form may be a part): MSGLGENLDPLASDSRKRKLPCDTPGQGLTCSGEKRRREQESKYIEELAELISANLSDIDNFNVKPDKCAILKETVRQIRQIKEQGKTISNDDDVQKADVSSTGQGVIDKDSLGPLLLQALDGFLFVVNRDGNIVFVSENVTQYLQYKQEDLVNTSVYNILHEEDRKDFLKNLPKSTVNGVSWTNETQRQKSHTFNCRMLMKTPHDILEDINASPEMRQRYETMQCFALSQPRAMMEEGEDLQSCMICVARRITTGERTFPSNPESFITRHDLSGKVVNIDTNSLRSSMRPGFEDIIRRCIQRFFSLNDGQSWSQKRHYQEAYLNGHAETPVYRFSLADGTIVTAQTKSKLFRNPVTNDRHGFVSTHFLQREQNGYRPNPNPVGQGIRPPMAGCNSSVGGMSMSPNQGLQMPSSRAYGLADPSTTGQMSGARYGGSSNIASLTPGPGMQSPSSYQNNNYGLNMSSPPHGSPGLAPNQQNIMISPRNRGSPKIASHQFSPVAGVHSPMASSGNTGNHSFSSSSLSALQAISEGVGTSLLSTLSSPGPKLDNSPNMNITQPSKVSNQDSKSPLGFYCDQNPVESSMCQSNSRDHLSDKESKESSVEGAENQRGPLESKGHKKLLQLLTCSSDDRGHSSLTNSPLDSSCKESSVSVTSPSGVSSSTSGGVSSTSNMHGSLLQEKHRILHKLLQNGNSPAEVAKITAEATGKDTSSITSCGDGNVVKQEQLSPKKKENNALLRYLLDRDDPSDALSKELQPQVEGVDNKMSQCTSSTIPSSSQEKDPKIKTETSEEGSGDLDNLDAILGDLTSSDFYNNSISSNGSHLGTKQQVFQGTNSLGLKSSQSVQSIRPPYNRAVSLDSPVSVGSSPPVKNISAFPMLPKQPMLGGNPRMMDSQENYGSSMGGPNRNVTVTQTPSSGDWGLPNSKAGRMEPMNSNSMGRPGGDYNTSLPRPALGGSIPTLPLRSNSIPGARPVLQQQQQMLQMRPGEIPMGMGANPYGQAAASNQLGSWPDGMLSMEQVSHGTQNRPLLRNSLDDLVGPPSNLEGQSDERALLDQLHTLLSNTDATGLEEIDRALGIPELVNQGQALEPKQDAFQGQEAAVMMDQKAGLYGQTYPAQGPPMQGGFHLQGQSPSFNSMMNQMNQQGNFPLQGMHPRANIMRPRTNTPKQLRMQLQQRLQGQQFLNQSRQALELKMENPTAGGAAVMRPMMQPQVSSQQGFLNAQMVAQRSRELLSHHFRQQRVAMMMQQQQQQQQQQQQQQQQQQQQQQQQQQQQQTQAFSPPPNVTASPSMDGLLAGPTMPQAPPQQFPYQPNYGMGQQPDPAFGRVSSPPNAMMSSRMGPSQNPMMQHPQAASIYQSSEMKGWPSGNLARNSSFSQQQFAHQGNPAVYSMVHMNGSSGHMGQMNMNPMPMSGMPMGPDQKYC
SRC2 inh: inhibition of GAL4-SRC2 driven luciferase reporter, primary screen, SRC2 inhibitor project, cell-based, luminescence | HEK293 GAL4-SRC2 luciferase reporter | AID 651957, 2012 | inhibition, % at 9 µM | hit rate 0.17% among 370,000 | Nuclear receptor coactivator 2 (Homo sapiens), Q15596;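 active = inhibition above the mean inhibition of all tested compounds plus 3 SD, set per campaign, cut at about 52% in these data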;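 also: 0% = DMSO treated cells and 100% = cells given Gossypol at 36 µM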
SRC1 inh: SRC1 coactivator transcriptional activity inhibitors, primary screen, cell-based, luminescence | hit rate 0.12% among 360,000 | HEK293 GAL4-SRC1 luciferase reporter | inhibition, % at 3.6 µM | Nuclear receptor coactivator 1 (Homo sapiens), Q15788;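 active = inhibition above the campaign mean plus 3 SD, with each screening campaign given its own cutoff, cut at about 60% in these data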;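 also: 0% = DMSO treated cells and 100% = gossypol at 36 µM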
Active calls of the source: *; ? = inconclusive; nt = not tested or not shown; ! = repeats disagree.

SMILES	LMP1 NFkB inh	Shn3 inh set2	NR5A2 inv ag	NCOA3 inh	SRC2 inh	SRC1 inh
Cc1nc2ccccc2n1C1CCN(Cc2nnnn2CCc2ccccc2)CC1	47*	22	1	5	-15	-26
O=C(c1ccccc1)C(CN1CCCC1)c1ccccc1 (centres undefined)	73*	?	21	52	52	49
COc1cccc(-c2ccc3c(c2)C2c4cnnn4-c4ccccc4C(=O)N2CC3)c1 (centres undefined)	nt	nt	nt	nt	3	nt
Cc1cc([N+](=O)[O-])c2ccccc2[n+]1[O-]	90*	?	58	52	nt	63*
COC(=O)C1CC(OC(C)=O)C(=O)[C@H]2C1(C)CC[C@H]1C(=O)OC(c3ccoc3)CC12C (some centres undefined)	nt	nt	nt	nt	-6	nt
C=C1C(=O)O[C@H]2C[C@@H](C)[C@@H]3C=CC(=O)[C@@]3(C)C[C@H]12	nt	nt	nt	nt	72*	nt
Nc1cncc(C(=O)O)c1	61*!	-8	6	3	7	4
CC(=O)OC(C)(C)/C=C/C(=O)[C@](C)(O)C1[C@H](O)C[C@@]2(C)C3CC=C4C(C[C@H](O)C(=O)C4(C)C)[C@]3(C)C(=O)C[C@]12C (some centres undefined)	43*	62	34	28	nt	-4
CN1c2ccc(Br)cc2[C@@H]2NCC[C@@H]2[C@@H]1CO	nt	nt	nt	nt	0	nt
Cc1cc(N(CCCl)CCCl)ccc1/C=N/NC(=O)c1ccco1	53*	-17	-39	-92	-55	-80
CC1(CCCc2ccc(N(CCCl)CCCl)cc2)NC(=O)NC1=O (centres undefined)	48*	25	-7	7	-4	-38
COc1ccc(-c2cc(-c3ccccc3)[n+](C)c(-c3ccccc3)c2)cc1	10	15	74*	70*	-15	46
Oc1ccccc1-[n+]1c(-c2ccccc2)cc(-c2ccccc2)cc1-c1ccccc1	4	-13	11	9	-12	7
C=C1C(=O)OC2C1CCC(C)C1(O)C=CC(=O)C21C (centres undefined)	-74	63	-51	-14	-7	-54
CC(=O)O[C@H]1C[C@@H]2OC3C=C(C)CCC3(C)[C@@]1(C)[C@@]21CO1 (some centres undefined)	91*	98*	97*	92*	69*	94*
COc1ccc(CC2C(=O)NC(C)C(=O)N(C)C3C(=O)N(C)C(Cc4ccc(O)c(c4)Oc4ccc(cc4)C3O)C(=O)NC(C)C(=O)NC(C)C(=O)N2C)cc1 (centres undefined)	85*	nt	99*	94*	75*	96*
Cc1ccccc1[N+](=O)[O-]	-5	-8	-5	4	19	6
CC(=O)C1=C(C)OC2=C(C(=O)CCC2)[C@@]12C(=O)N(C)c1ccccc12	nt	nt	nt	nt	0	nt
O=C(CCCc1ccc(N(CCCl)CCCl)cc1)NCc1ccccc1	42*	-23	16	2	-11	-12
COC(=O)C1=C[C@H]([C@@H](C)[C@H](OC)c2ccccc2Br)[C@@H]2[C@H]1c1ccccc1N2C	nt	nt	nt	nt	-15	nt
Cc1ccc(-c2cc(-c3ccccc3)cc(-c3ccccc3)[n+]2-c2ccc(C(=O)O)cc2)cc1	-9	-5	2	7	-14	2
CNc1cc(Cl)c2nonc2c1[N+](=O)[O-]	23	90*	34	2	-121	11
COC(=O)C1=C(c2ccc(OC(F)(F)F)cc2)C[C@@H]2CC[C@H]1N2C(=O)NCc1ccco1	nt	nt	nt	nt	10	nt
CCOC(=O)[C@]12Cc3c(cc(OC)c(OC)c3OC)[C@H]1N(C1CCCCC1)C(=O)c1ccccc12	nt	nt	48	nt	-5	nt
O=C1NC(=O)C2(CCCc3ccc(N(CCCl)CCCl)cc32)N1 (centres undefined)	38	4	1	-17	-3	5
SMILES	LMP1 NFkB inh	Shn3 inh set2	NR5A2 inv ag	NCOA3 inh	SRC2 inh	SRC1 inh
C=C1C(=O)O[C@@H]2C[C@@H](C)[C@@H]3C=CC(=O)[C@@]3(C)[C@@H](OC(=O)CC(=O)O[C@H]3[C@@H]4C(=C)C(=O)O[C@@H]4C[C@@H](C)[C@@H]4C=CC(=O)[C@]43C)[C@H]12	92*	96*	87*	74*	94*	66*
C=C1C(=O)O[C@H]2[C@H]1[C@H](OC(=O)CC(=O)O[C@@H]1C[C@@H](C)[C@@H]3C=CC(=O)[C@@]3(C)[C@H]3OC(=O)C(=C)[C@H]13)C[C@@H](C)[C@H]1C=CC(=O)[C@]12C	-7	85	-23	-27	-16	-10
COC(=O)C1=C(c2ccc3ccccc3c2)C[C@@H]2CC[C@H]1N2C(=O)N1CCCC1	8	38	4	6	nt	23
CC(C)C[C@H](NC(=O)[C@@H]1CCCN1C(=O)[C@@H](N)Cc1ccc(O)cc1)C(=O)NCC(N)=O	66*	-42	24	6	-19	2
O=C(NCCN1CCC2(CC1)C(=O)NCN2c1ccccc1)c1ccc(F)cc1	nt	nt	nt	nt	-21	nt
NC(N)=N/N=C/c1ccc(N(c2ccccc2)c2ccccc2)cc1	4	95*	7	7	-1	-17
CC(=O)OC1CC2OC3C=C(C)CCC3(C)C1(C)C21CO1 (centres undefined)	nt	98*	103*	95*	69*	96*
O=C(c1ccccc1)N1Cc2cc(Br)ccc2-n2nncc2C1	nt	nt	nt	nt	-9	nt
CC1CCC[C@H](O)CCCCCc2cc(O)cc(O)c2C(=O)O1 (some centres undefined)	0	0	-12	-7	4	-9
Cc1ccccc1-[n+]1c(-c2ccccc2)cc(-c2ccccc2)cc1-c1ccccc1	?	30	70	67*	30	44
CC(NC(=O)OCc1ccccc1)[P+](=O)O (centres undefined)	nt	nt	nt	nt	-8	nt
CC(C)CC(NC(=O)C1CCCCC1)C(=O)N1CCC2(CC1)OCCO2 (centres undefined)	1	11	-10	2	9	0
COC1CC=C2CCN3CCC4=C(CC(=O)OC4)C23C1 (centres undefined)	nt	nt	nt	nt	-11	nt
O=C(NC(CCC(O)CO)P(=O)(Oc1ccccc1)Oc1ccccc1)OCc1ccccc1 (centres undefined)	nt	nt	nt	nt	11	nt
COC(=O)C1=C(c2ccc3ccccc3c2)C[C@@H]2CC[C@H]1N2C(=O)N1CCC(O)CC1	85*	-3	-1	-4	nt	8
